# An excerpt weighted towards active compounds, which were near 19% of everything screened.
# DT40 TDP1 CPT: DT40-hTDP1 cell growth loss with CPT | chicken DT40 Tdp1-/-;hTDP1 cells + 20 nM CPT, ATP luminescence, 48 h | AID 686979 | actives 12% (n = 420,000) | Potency, µM (top dose mostly 46.2 µM), for inactives: top-dose activity change, negative = growth inhibition, most hits filed as inhibitors; further: potency means the concentration at half of the fitted maximal effect; on the % scale 0 is the no-effect control and ±100 the full control effect; nearly all actives have a fitted effect of over 55% in size
#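 Chicken DT40 Tdp1-/- cells stably complemented with human TDP1 were seeded at 400 cells/well in medium containing 20 nM camptothecin, exposed to pin-transferred compounds, and grown at 37 °C for at least 48 hr. Viability was read as ATP luminescence.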
# HepG2 viability: HepG2 cytotoxicity, counter-screen for TGF-b inhibitors. Potency, µM (highest dose often 46.1 µM), inactives show top-dose activity change, negative = cytotoxicity, hits mostly cytotoxic. HepG2 CAGA-GFP viability, ATP luminescence, 18 h. actives 0.76% (n = 410,000); further: potency means the concentration at half of the fitted maximal effect
#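 HepG2 CAGA-GFP cells (1000/well, DMEM with 1% FBS) received compound, then TGF-beta at 500 pg/mL final, and were incubated 18 hours at 37 degrees C. Viability was read by CellTiter-Glo luminescence. Media-only wells were set as complete cell-killing and DMSO as no toxicity.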
# DT40 TDP1 no CPT: qHTS for Inhibitors of human tyrosyl-DNA phosphodiesterase 1 (TDP1): qHTS in cells in absence of CPT; DT40 Tdp1-/- hTDP1 cells, no CPT, ATP luminescence, 48 h; Potency, µM (titrated, usually from 46.2 µM), for the others: at the highest dose activity change, negative = growth inhibition, most hits filed as inhibitors; actives 15% (n = 420,000); further: potency means the concentration at half of the fitted maximal effect; on the % scale 0 is the no-effect control and ±100 the full control effect; nearly all actives have a fitted effect of over 55% in size
#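 No-CPT arm: Tdp1-/-;hTDP1 DT40 cells (400/well) plus compounds, incubated ≥48 hr at 37 °C. Readout CellTiter-Glo luminescence.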
# IL1B secr inh: blocks inflammasome-driven IL-1 beta release | actives 4.7% (n = 360,000) | activity change, % at 57.5 µM | THP-1 LPS/ATP IL-1B secretion, AlphaLISA, 16 h; hits give low values | AID 743279; in the data active means activity change below about -50%; inconclusive means mostly about -30% to -49%; further: on the % scale 0 is the no-effect control and ±100 the full control effect
#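 Secreted IL-1B measured by AlphaLISA bead assay after 16 h compound exposure of THP-1 cells; compounds (final up to 57.5 uM) added 1 h before LPS (250 ng/mL) and ATP (1.25 mM) stimulation; lower signal means less secretion.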
# S-ASM inh: blocks human secretory acid sphingomyelinase; placental ASM, HMU-PC fluorogenic substrate, 60 min; Potency, µM (top dose mostly 57.5 µM), for inactives: at the highest dose activity change, negative = inhibition, usual class: inhibitors; actives 0.006% (n = 340,000); AID 504937; further: potency means the concentration at half of the fitted maximal effect
# Target sequence (P17405 47-631 limits assumed): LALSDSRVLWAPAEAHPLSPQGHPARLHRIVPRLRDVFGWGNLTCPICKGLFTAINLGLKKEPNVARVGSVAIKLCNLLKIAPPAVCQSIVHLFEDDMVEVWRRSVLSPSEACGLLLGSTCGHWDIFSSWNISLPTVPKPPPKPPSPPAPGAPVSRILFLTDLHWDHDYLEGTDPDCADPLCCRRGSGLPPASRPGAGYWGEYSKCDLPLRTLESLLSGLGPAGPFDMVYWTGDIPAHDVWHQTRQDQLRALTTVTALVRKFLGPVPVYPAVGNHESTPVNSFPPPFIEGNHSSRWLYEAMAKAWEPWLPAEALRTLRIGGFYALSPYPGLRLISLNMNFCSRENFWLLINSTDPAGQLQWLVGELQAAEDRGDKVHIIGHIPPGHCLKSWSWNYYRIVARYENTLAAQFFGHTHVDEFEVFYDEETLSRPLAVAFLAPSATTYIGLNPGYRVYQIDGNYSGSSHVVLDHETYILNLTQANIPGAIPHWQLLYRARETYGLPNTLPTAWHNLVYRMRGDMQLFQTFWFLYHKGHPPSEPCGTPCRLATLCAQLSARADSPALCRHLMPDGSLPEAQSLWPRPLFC
#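 Human placenta-derived ASM enzyme was preincubated with compound for 10 minutes at room temperature, then given fluorogenic substrate HMU-PC0 (9 uM final) for 60 minutes at 37 °C; a pH 10 stop preceded fluorescence reading at Ex 386/Em 447 nm.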
# TGFb SMAD3 inh: inhibitors of TGF-b signaling. Potency, µM (doses to about 46.1 µM), for the others: at the top dose activity, negative = inhibition, usual class: inhibitors. HepG2 CAGA-GFP TGF-b/SMAD3 reporter, GFP fluorescence, 18 h; TGF-beta stimulated, 500 pg/mL final. actives 1.2% (n = 410,000); further: potency means the concentration at half of the fitted maximal effect; on the % scale 0 is the no-effect control and ±100 the full control effect; nearly all actives have a fitted effect of over 65% in size
#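 Per well, imaged GFP fluorescence of HEPG2 CAGA-GFP cells gives the signal; cells get compound, then TGF-beta (500 pg/mL final), 18 h at 37 degrees C; %Activity versus -TGF-beta and +DMSO controls.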
# Active calls of the source: *; i = inactive; u = inconclusive; x = no result given; [ ] = dose if it differs, or a comment. Unless noted, the call rests on the fitted dose curve; in most records, active means well fitted curve in the direction sought with a large enough effect; inconclusive means small, poorly fitted or top-dose-only effect, or another doubt; inactive means no such curve, though single readings can be large; an effect the other way counts as inactive or inconclusive.
SMILES,DT40 TDP1 CPT,HepG2 viability,DT40 TDP1 no CPT,IL1B secr inh,S-ASM inh,TGFb SMAD3 inh
N#C/C(=C\c1ccc(N2CCOCC2)cc1)c1ccccc1,21µM*,-7%,15µM*,u,-2%,0%
CC(C)N1C(=O)C(O)(C2COC(C)(C)CC2=O)c2ccccc21 (stereo not drawn),5.8µM*,-17%,7.3µM*,-3,-2%,-3%
Cn1c(CSc2ccccc2)c(C#N)c2ccccc21,-3%,0%,-27%,-15,u,-2%
CCN(CC)C(=O)c1cc2cc(Br)ccc2oc1=O,1%,7.1µM*,-7%,10,0%,-12%
O=C(CCSCc1cccc(Cl)c1)N1CCN(c2ccc(Cl)cc2)CC1,u,-39%,u,x,x,u
O=C(O)CCSc1nc2ccccc2n1CCOc1ccccc1,-17%,-2%,1%,18,5%,-3%
COc1ccc(C2c3cc(OC)c(OC)cc3CC(=O)N2c2ccc(C)cc2)cc1 (stereo not drawn),13µM*,-33%,21µM*,x,x,10%
CC(=O)Nc1ccc(/C=C(\C#N)C(=O)NC2CCCCC2)cc1,-9%,10%,u,-86*,-2%,11%
CC1(C)CC(=O)C(C2(O)C(=O)N(Cc3ccccc3)c3ccccc32)CO1 (stereo not drawn),4.6µM*,-2%,5.2µM*,-2,-1%,-8%
CCc1c(C)nc2cc(-c3ccc(OC)c(OC)c3)nn2c1N1CCCC1,u,-93%,23µM*,u,-3%,22µM*
COc1ccc(Cl)cc1NC(=O)CN(C)C(=O)C12CC3CC(CC(Cl)(C3)C1)C2,u,-9%,23µM*,-25,-5%,2%
Cc1cc(NC(=O)c2ccccc2F)ccc1-c1nc2ccccc2s1,u,-29%,u,x,x,-27%
OC(c1cccc(Cl)c1)c1ncc(-c2ccc3ccccc3c2)[nH]1 (stereo not drawn),u,-49%,u,-8,x,u
COc1ccccc1-c1c(C)oc2cc(OC(=O)c3ccco3)ccc2c1=O,u,0%,u,3,97%,0%
CCCOc1cccc(NC(=O)c2cc(C)oc2C)c1,26µM*,-3%,16µM*,-14,-1%,0%
O=C(NCc1ccc(F)cc1F)[C@@H]1CCCN1C(=O)[C@@H]1CCCN1,-16%,x,-10%,11,x,x
Cc1ccc2c(c1)cc(CN(Cc1ccco1)C(=O)COc1ccccc1)c1nnnn12,u,-7%,23µM*,u,-2%,-9%
Cc1ccc(-n2ncc(C(=O)N3CCN(c4ccccn4)CC3)c2C2CCN(C(=O)OC(C)(C)C)CC2)cc1C,-10%,5%,-16%,x,x,-14%
CN1CCN(CCC(=O)N/N=C/c2ccccn2)CC1,-33%,8%,-1%,20,5%,6%
CC(C)CCn1c(/C=C/c2ccccc2)nc2ccccc21,16µM*,10µM*,12µM*,x,x,u
Cc1nc(N)sc1-c1csc(Nc2cc(N(C)C)ccc2Cl)n1,7.3µM*,-4%,13µM*,0,x,8%
Cc1c(C(=O)NC(C)(C)CO)sc2ncnc(NCCN(C)C)c12,12%[9.04 µM],x,-10%,x,x,x
COc1ccc(N(CC(=O)Nc2ccc3c(c2)OCO3)S(=O)(=O)c2ccccc2)cc1OC,u,-1%,u,8,0%,-6%
COC(=O)c1ccc2nc(C3CCCCC3)c(Cc3ccccc3C(F)(F)F)n2c1,u,-105%,u,-17,x,22µM*
CN1CC(=O)N2[C@H]3c4ccccc4OC[C@@H]3[C@H](c3ccccc3)[C@]2(C)C1=O,-16%,1%,-12%,25,1%,u
SMILES,DT40 TDP1 CPT,HepG2 viability,DT40 TDP1 no CPT,IL1B secr inh,S-ASM inh,TGFb SMAD3 inh
OCCC1CN(Cc2cn[nH]c2C2CCCCC2)CCN1C1CCCCC1 (stereo not drawn),-1%,7%,-2%,2,0%,-4%
COc1ccc(-c2cc(C(=O)Nc3c(C)nn(Cc4ccc(F)cc4)c3C)no2)cc1OC,u,-12%,u,x,x,-11%
COc1ccc2[nH]c(=O)cc(C(=O)O)c2c1,0%,0%,-3%,8,330%,0%
Cc1cc(C)cc(-n2c(C)cc(C(=O)C(=O)Nc3nnc(C)s3)c2C)c1,-23%,-14%,-7%,x,x,5%
CCSC(=O)N1CCN(/[N+]([O-])=N/Oc2ccc([N+](=O)[O-])cc2[N+](=O)[O-])CC1,x,-108%,x,x,x,u
O=C(Nc1cccnc1)c1ccc([N+](=O)[O-])o1,9.2µM*,-83%,15µM*,-92*,-2%,u
CN(C(=O)CSc1cn(CC(=O)N2CCOCC2)c2ccccc12)c1ccccc1,u,6%,u,-5,2%,-1%

# Screening results (PubChem)
